Source: PubChem BioAssay AID1851 (National Center for Advancing Translational Sciences (NCATS), 2009)
The campaign covered roughly 16,000 compounds. About 4,000 (25%) were called active. Another 26% or so got no clear call; they are omitted. Not all results are given here. Values without a mark were called inactive. Calls come from the whole dose curve; as a rule, active = well fitted curve in the direction sought with a large enough effect; inconclusive = small, poorly fitted or top-dose-only effect, or effect the other way; inactive = no such curve, though single readings can be large or run the other way.

The compounds below were run against Cytochrome P450 2C9 (Homo sapiens) (UniProt P11712) (assay: Cytochrome panel assay with activity outcomes). Conditions: recombinant CYP, pro-luciferin dealkylation, luminescence, p450-cyp2c9; series mostly up to 57.1 µM; activity, negative = inhibition: at the top concentration.
% is set by controls: 0 for no effect and ±100 for the full control effect.

Sequence of Cytochrome P450 2C9 (Homo sapiens) (P11712 whole entry, looked up): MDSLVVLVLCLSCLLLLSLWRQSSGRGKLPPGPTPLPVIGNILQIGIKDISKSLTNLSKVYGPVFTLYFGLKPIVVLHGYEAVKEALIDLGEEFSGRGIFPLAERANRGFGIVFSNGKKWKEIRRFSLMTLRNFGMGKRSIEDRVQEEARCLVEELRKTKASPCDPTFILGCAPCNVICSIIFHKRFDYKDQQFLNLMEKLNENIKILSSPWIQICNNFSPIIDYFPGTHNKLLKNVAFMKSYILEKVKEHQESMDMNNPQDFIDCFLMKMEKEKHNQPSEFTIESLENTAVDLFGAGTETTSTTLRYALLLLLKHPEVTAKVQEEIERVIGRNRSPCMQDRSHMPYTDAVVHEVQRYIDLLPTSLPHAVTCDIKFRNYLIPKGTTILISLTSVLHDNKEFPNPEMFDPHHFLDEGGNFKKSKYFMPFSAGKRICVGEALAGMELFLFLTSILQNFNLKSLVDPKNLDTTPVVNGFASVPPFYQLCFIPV

**Q.** For `Cc1ccsc1/C=N/Nc1nc(Cl)c(Cl)cc1Cl`, which “activity, negative = inhibition” value is on record?
**A.** The value was -25.5%.

**Q.** `COc1ccccc1-c1nc(N2CCOCC2)c2ccccc2n1` was tested. Which activity, negative = inhibition did it give?
**A.** The activity, negative = inhibition was 8.77% [at 2.29 µM].

**Q.** With `Nc1nc(Br)c2c(F)cccc2c1-c1ccc(Cl)cc1` as the compound, how does the AC50 read?
**A.** Its AC50 is 4.47 µM (active).

**Q.** How did the activity, negative = inhibition turn out when `COc1ccccc1-c1nccc(NCc2cccnc2)n1` was run?
**A.** Its activity, negative = inhibition is -15.5% [at 2.29 µM].

**Q.** `O=C(O)/C=C\c1cnc[nH]1` was tested. Which AC50 did it give?
**A.** The AC50 was “inactive”.

**Q.** With `CC(=O)Oc1ccc2ccccc2c1C(NC(=O)Cc1ccccc1)c1ccc(Cl)cc1` (stereo not drawn) as the compound, how does the AC50 read?
**A.** Its AC50 is 1.78 µM (active).

**Q.** How did the activity, negative = inhibition turn out when `Cc1cnc(CNc2cc(-c3cccnc3)ncn2)cn1` was run?
**A.** The activity, negative = inhibition was 6.31% [at 2.29 µM].

**Q.** Which AC50 does the source give for `C/C(CCC(=O)OC[C@@H]1O[C@H](C#Cc2ccccc2)C=C[C@@H]1Oc1ccc(C)cc1)=N/O[C@@H](C)c1cn([C@H](CO)Cc2ccccc2)nn1` here?
**A.** The AC50 was 3.16 µM (active).

**Q.** With `C[n+]1cccc(CNC(=O)/C=N/O)c1` as the compound, how does the “activity, negative = inhibition” value read?
**A.** The value was 4.55%.

**Q.** `C/C(=N\[N+](C)(C)C)c1ccc(C)c(C)c1` was tested. Which “activity, negative = inhibition” value did it give?
**A.** Its value is 13% [at 11.4 µM].

**Q.** With `C[C@@H](C(=O)NCc1cccc2ccccc12)[C@H]1C[C@]1(C)[C@H](NC(=O)OCc1ccccc1)c1ccccc1` as the compound, how does the AC50 read?
**A.** Its AC50 is 3.16 µM (active).

**Q.** How did the activity, negative = inhibition turn out when `CC(C)(Oc1ccc(CCNC(=O)c2ccc(Cl)cc2)cc1)C(=O)O` was run?
**A.** The activity, negative = inhibition was -6.71% [at 25.6 µM].

**Q.** Which “activity, negative = inhibition” value does the source give for `CCc1ccc(-c2ccc(C(=O)C(F)(F)F)[nH]2)cc1` here?
**A.** Its value is -28.7%.

**Q.** `O=C(c1cnccn1)N1CCC2(CCCN(Cc3nccs3)C2)CC1` was tested. Which AC50 did it give?
**A.** The AC50 was 15.8 µM (active).

**Q.** How did the activity, negative = inhibition turn out when `CN(Cc1ccco1)c1ccnc(-c2ccoc2)n1` was run?
**A.** The activity, negative = inhibition was 27.8% [at 2.29 µM].

**Q.** With `CCN(CC)CC[n+]1ccc2c(C)c3[nH]c4ccc(O)cc4c3c(C)c2c1` as the compound, how does the activity, negative = inhibition read?
**A.** The activity, negative = inhibition was -0.365% [at 11.4 µM].

**Q.** With `CN(C)c1ncc2nc(-c3ccc(F)cc3)c(=O)n(CCc3ccccc3)c2n1` as the compound, how does the “activity, negative = inhibition” value read?
**A.** Its value is -21.6%.

**Q.** Which activity, negative = inhibition does the source give for `COC(=O)C/C=C1\c2ccccc2[C@H](OC)[C@H]1C` here?
**A.** The activity, negative = inhibition was 15.8% [at 11.4 µM].

**Q.** For `COc1ccccc1-c1ccc2ncnc(NCc3cccnc3)c2c1`, which activity, negative = inhibition is on record?
**A.** The activity, negative = inhibition was -19.3% [at 2.29 µM].

**Q.** How did the AC50 turn out when `CC(Oc1ccc(Cl)cc1)c1ccnn1S(=O)(=O)c1ccccc1` (stereo not drawn) was run?
**A.** Its AC50 is 7.94 µM (active).

**Q.** Which “activity, negative = inhibition” value does the source give for `COc1cc(NC(=O)c2ccc(COCC(F)(F)F)cc2)cc(OC)c1OC` here?
**A.** Its value is 22.1%.

**Q.** Which “activity, negative = inhibition” value does the source give for `COc1ccccc1NC(=O)CCN1C(=O)C2CC=C(Cl)CC2C1=O` (stereo not drawn) here?
**A.** The value was 19.4%.

**Q.** Which activity, negative = inhibition does the source give for `Cc1c(C)c2c(c(C)c1O)CC[C@@](C)(C(=O)O)O2` here?
**A.** The activity, negative = inhibition was 1.61% [at 25.6 µM].

**Q.** For `Cc1onc(-c2c(Cl)cccc2Cl)c1C(=O)Nc1ccc2c(c1)OCO2`, which AC50 is on record?
**A.** The AC50 was 1.41 µM (active).

**Q.** For `Cc1nc2cnc(N3CCN(C)CC3)nc2n(-c2ccccc2)c1=O`, which “activity, negative = inhibition” value is on record?
**A.** Its value is 23.4%.

**Q.** With `Cc1ccc(S(=O)(=O)Oc2ccc(C3C4=C(CCCC4=O)OC4=C3C(=O)CCC4)cc2)cc1` as the compound, how does the AC50 read?
**A.** Its AC50 is 3.98 µM (active).

**Q.** How did the AC50 turn out when `O=C(N/N=C/c1ccc([N+](=O)[O-])o1)c1cc(-c2ccncc2)nc2ccccc12` was run?
**A.** The AC50 was 0.891 µM (active).

**Q.** Which activity, negative = inhibition does the source give for `Cc1noc(C)c1-c1nccc(NCc2cccs2)n1` here?
**A.** The activity, negative = inhibition was -12.6% [at 2.29 µM].

**Q.** With `COc1ccc(Oc2c(C=O)c3ccccc3n2C)cc1` as the compound, how does the “activity, negative = inhibition” value read?
**A.** The value was -13%.

**Q.** With `Cc1ccc(C(=O)c2c[nH]c(C(=O)NCCCN3CCOCC3)c2)cc1` as the compound, how does the “activity, negative = inhibition” value read?
**A.** Its value is -2.52%.

**Q.** Which “activity, negative = inhibition” value does the source give for `CCCCSc1nc(C)cc(NC(=S)Nc2ccc(OC)cc2)n1` here?
**A.** Its value is -28%.

**Q.** With `OCCNc1nc(SCc2ccccc2)nc2sc3c(c12)CCC3` as the compound, how does the AC50 read?
**A.** Its AC50 is 7.94 µM (active).

**Q.** For `O=C1c2ccccc2C(=O)c2c(NC3CCCCC3)ccc(Nc3ccc(S(=O)(=O)O)cc3)c21`, which activity, negative = inhibition is on record?
**A.** Its activity, negative = inhibition is -7.2% [at 11.4 µM].

**Q.** Which AC50 does the source give for `COc1ccccc1CNCC(O)(c1ccc(Cl)cc1)c1ccc(Cl)cc1` here?
**A.** The AC50 was 15.8 µM (active).

**Q.** `O=C(O)/C=C\C(=O)Nc1ccc2c(c1)-c1ccccc1C2` was tested. Which activity, negative = inhibition did it give?
**A.** Its activity, negative = inhibition is -10.9% [at 11.4 µM].

**Q.** Which AC50 does the source give for `Cc1ccc(C)c(-c2nn(-c3cc(N4CCN(CCO)CC4)ccc3[N+](=O)[O-])c(=O)c3ccccc23)c1` here?
**A.** Its AC50 is 12.6 µM (active).

**Q.** `COCC(=O)N1CCC2(CCCN(C(=O)Nc3cccc(C#N)c3)C2)CC1` was tested. Which “activity, negative = inhibition” value did it give?
**A.** Its value is 20.5%.

**Q.** For `S=C(Nc1ccccc1)N1CCCCC1`, which “activity, negative = inhibition” value is on record?
**A.** The value was -28.5%.

**Q.** With `O=C(Cc1ccc(Br)cc1)Nc1ccccc1Sc1ccccc1` as the compound, how does the AC50 read?
**A.** Its AC50 is 2.82 µM (active).

**Q.** For `O=C1C=C(c2cccs2)CC(c2cccs2)C1n1cnc([N+](=O)[O-])c1` (stereo not drawn), which AC50 is on record?
**A.** The AC50 was 14.1 µM (active).

**Q.** With `Cc1noc(C)c1-c1nc(N2CCN(C)CC2)c2ccccc2n1` as the compound, how does the activity, negative = inhibition read?
**A.** Its activity, negative = inhibition is 1.84% [at 2.29 µM].

**Q.** Which “activity, negative = inhibition” value does the source give for `COc1ccc2cc(C#N)c(SCC(=O)NNC(=O)Cc3ccccc3)nc2c1` here?
**A.** The value was -16.9%.

**Q.** How did the AC50 turn out when `COc1ccc(/C=N/NC(=O)c2ccn[nH]2)cc1COc1ccc(Cl)cc1` was run?
**A.** The AC50 was 12.6 µM (active).

**Q.** `CN(CC[C@@H](Oc1ccc(-c2ccccc2)cc1)c1ccc(F)cc1)CC(=O)O` was tested. Which AC50 did it give?
**A.** The AC50 was 2.51 µM (active).

**Q.** How did the “activity, negative = inhibition” value turn out when `Cc1ccccc1/C=N\NC(=O)c1csnn1` was run?
**A.** Its value is -21.1%.

**Q.** For `COC(=O)C1=C(NC(=O)c2cccc(OC)c2)CCS1`, which AC50 is on record?
**A.** Its AC50 is 11.2 µM (active).

**Q.** With `CCC(Sc1nc(C)cc(=O)[nH]1)C(=O)Nc1nc2c(s1)CCCC2` (stereo not drawn) as the compound, how does the AC50 read?
**A.** The AC50 was 7.94 µM (active).

**Q.** `C/C(CCN1CCCCc2nc(C)c(C)cc21)=N\O[C@@H](C)CN1CCCc2nc(C)c(C)cc21` was tested. Which activity, negative = inhibition did it give?
**A.** The activity, negative = inhibition was -5.53% [at 11.4 µM].
